Only a selection was taken, and hits are over-represented in it overall.
NS1 inh = inhibitors of influenza NS1 protein function; Potency, µM (series often up to 46.1 µM); hit rate 0.4% among 270,000; calls by dose curve; further: actives are rising curves; nearly all actives have a fitted effect of over 50% in size
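OD600 was taken as the measure of yeast growth restored by compound in an NS1-expressing S. cerevisiae strain. Cells had been washed out of glucose medium and diluted 1:100 into galactose -URA medium, pH 6.0.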
Shiga toxin inh = Shiga toxin inhibition; Vero cells, Shiga toxin protein synthesis inhibition reporter; hit rate 9.2% among 290,000; inhibition, % at 38.7 µM; in the data active means inhibition mostly above about 28%, no sharp cut-off; inactive means mostly below about 43%
AmpC detergent = blocks E. coli AmpC beta-lactamase in detergent assay | P00811 | AmpC hydrolysis of nitrocefin, absorbance 480 nm, 0.01% Triton | Potency, µM (series often up to 114 µM), actives largely listed as inhibitors | hit rate 0.041% among 370,000 | AID 485294; further: nearly all actives have a fitted effect of over 25% in size
Target sequence (P00811 whole entry, looked up): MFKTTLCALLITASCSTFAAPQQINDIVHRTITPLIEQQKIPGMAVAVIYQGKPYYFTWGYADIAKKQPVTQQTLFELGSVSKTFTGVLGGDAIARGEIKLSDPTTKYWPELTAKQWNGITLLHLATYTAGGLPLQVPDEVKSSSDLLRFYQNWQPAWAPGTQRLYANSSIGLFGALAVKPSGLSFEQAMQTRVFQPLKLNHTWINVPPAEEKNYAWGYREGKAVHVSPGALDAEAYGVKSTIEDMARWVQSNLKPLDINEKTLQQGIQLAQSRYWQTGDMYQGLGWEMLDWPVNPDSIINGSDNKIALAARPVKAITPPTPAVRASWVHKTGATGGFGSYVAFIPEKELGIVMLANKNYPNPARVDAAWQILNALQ
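20 mM phosphate pH 7.0 + 0.01% (detergent screen) or 0.0001% Triton X-100; 5.3 nM AmpC reagent; cpd preinc 15 min RT; nitrocefin (800 uM stock) to start; A480 q20 s × 4 min; Activity was normalised to no-enzyme and no-compound control wells.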
AmpC inh no detg = AmpC beta-lactamase inhibition without detergent | AmpC nitrocefin hydrolysis, absorbance 480 nm, 0.0001% Triton | Potency, µM (titrated, usually from 57.1 µM), hits mostly inhibitors | hit rate 0.52% among 330,000; further: nearly all actives have a fitted effect of over 20% in size
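AmpC (5.3 nM in the dispensed reagent) in 20 mM phosphate pH 7.0 with 0.01% (detergent screen) or 0.0001% Triton X-100 was preincubated with compounds for 15 min at room temperature. Nitrocefin was then added from an 800 uM solution, and hydrolysis was followed at 480 nm.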
Cycloheximide cs = affects cycloheximide protein synthesis inhibition readout, counter-screen | cell reporter, cycloheximide protein synthesis inhibition counterscreen | max response, % | hit rate 12% among 300,000 | AID 2314; in the data active means max response mostly above about 13%, no sharp cut-off; inactive means mostly below about 14%; further: read at 38.3 µM for the half of the compounds with a filed dose
Numbers stand for hits; . = inactive; ? = inconclusive; / = no result given; + = active, no number. Unless noted, the call rests on the fitted dose curve; in most records, active means well fitted curve in the direction sought with a large enough effect; inconclusive means small, poorly fitted or top-dose-only effect, or another doubt; inactive means no such curve, though single readings can be large; an effect the other way counts as inactive or inconclusive.

SMILES	NS1 inh	Shiga toxin inh	AmpC detergent	AmpC inh no detg	Cycloheximide cs
O=C(Cc1c(F)cccc1Cl)Nc1ccccc1-c1ccccc1	.	.	?	.	.
COc1ccc(NC(=O)CC(C)(C)C)c([N+](=O)[O-])c1	.	.	.	?	.
OC1COC(O)C(O)C1O (stereo not drawn)	/	/	?	.	/
Cc1cccc(C(=O)Nc2ccc3oc(-c4ccncc4)nc3c2)c1	/	/	.	/	/
Cc1ccc(OCCn2c(-c3ccc(Cl)cc3)nc3ccccc3c2=O)c(C)c1	/	/	.	/	/
COc1cc(OC)c(NC(=O)C2=C(C)C(=O)OC23CCN(C(C)=O)CC3)cc1Cl	/	/	.	/	/
O=C(c1ccc(Cl)cc1)N1CCN(c2nc(N3CCCCC3)nc(N3CCCCC3)n2)CC1	.	/	/	/	/
COc1ccc(C(C)NCCC(c2ccc(OC(C)C)cc2)c2ccccc2OC)cc1 (stereo not drawn)	.	.	.	.	.
CC(C)NCCCCOc1ccc(Br)cc1Cl	.	.	.	.	.
COc1ccc(OCC(=O)OCC(=O)NC2CCCCC2C)cc1 (stereo not drawn)	/	/	.	.	/
O=C(NNc1ccc(C2CCCCC2)cc1)C(O)(c1ccccc1)c1cccs1 (stereo not drawn)	.	.	?	.	16
Cc1ccccc1NC(=O)c1cnc(Nc2nc3ccccc3s2)nc1C	.	.	.	.	.
Cc1nc2ccc(NC(=S)NCCCO)cc2nc1C	.	.	.	.	.
Cc1nc(-c2ccc(Cl)cc2)sc1C(=O)O	/	91	?	.	.
Cc1cc(NC(=O)c2sc(Nc3ccc(F)cc3)nc2N)no1	/	.	.	.	28
CCC(C)C(NC(=O)c1ccccc1NC(=O)c1ccc(C)cc1)C(=O)O (stereo not drawn)	/	94	.	.	55
N#C/C(C(=O)N1CCCCC1)=C1\Nc2ccccc2S1	.	58	.	.	37
c1ccc2[nH]c(NN=C3CCCCCC3)nc2c1	/	110.4	.	.	43.8
Cn1cccc1C(=O)NC(=O)COC(=O)c1ccccc1O	.	.	.	.	17
N#C/C(=N\Nc1ccc(Cl)cc1)C(N)=S	.	45.6	.	.	22.9
CC1Cc2ccccc2N1C(=O)c1nn(C)cc1Br (stereo not drawn)	.	.	.	.	9.3
Nc1ccc(-c2ccc(N)c([N+](=O)[O-])c2)cc1[N+](=O)[O-]	/	.	.	.	.
Cc1ccc2cc(NC(=O)c3cccc(F)c3)ccc2n1	.	75.1	.	.	39.1
CC(C)C(=O)NNc1nc2ccccc2s1	.	51	.	.	38
CCOC(=O)c1c(NC(=O)/C=C/c2ccc(C)cc2)sc2c1CCCC2	/	/	.	/	/
SMILES	NS1 inh	Shiga toxin inh	AmpC detergent	AmpC inh no detg	Cycloheximide cs
N#CCCSC(=S)[C@H]1CCCC1=N	.	/	/	/	/
O=C(Nc1nc2ccccc2s1)Nc1ccc(F)cc1F	.	72	.	.	53
Cc1ccc(C)c(NC(=O)Cn2c(=O)n(Cc3ccc4c(c3)OCO4)c(=O)c3ccccc32)c1	/	/	.	/	/
CCOC(=O)c1cccc(Nc2ncnc3ccccc23)c1	.	32	.	.	25
CCc1nnc(NS(=O)(=O)c2ccc(N3C(=O)c4ccccc4C3=O)cc2)s1	.	.	.	.	.
CCOC(=O)c1ccc(NC(=O)c2oc3c(c2C)-c2nn(Cc4ccccc4Cl)cc2CC3)cc1	/	/	.	/	/
CCOc1ccc(C(=O)NCC(=O)OCC(=O)Nc2ccc(C)c(S(=O)(=O)N(C)C)c2)cc1	.	.	.	.	.
CCOc1ccc(C2C(C(=O)c3ccc(C)o3)=C(O)C(=O)N2c2nc(C)c(C(=O)OC)s2)cc1 (stereo not drawn)	.	47	.	.	26
CCCOc1ccc(NC(=O)CC2C(=O)N(c3ccc(C)cc3)C(=O)N2Cc2cccc(OC)c2)cc1 (stereo not drawn)	/	/	.	/	/
C=CCNC1=C(Cl)C(=O)c2ccccc2C1=O	.	+	.	.	.
CCN(CC(=O)Nc1ccc(NC(C)=O)cc1)C(=O)c1ccccc1SCc1c(C)noc1C	/	/	.	.	/
CCCN(CCC)CCNC(=O)c1nn(C)c2c1CS(=O)(=O)c1ccccc1-2	/	/	.	/	/
c1ccc2c(c1)CCCN2c1nc2ccccc2n2cnnc12	.	107.0	.	.	29.9
CCOc1cccc(N)c1	/	/	.	.	/
CCC(Cn1nnc2ccccc2c1=O)NC(=O)Nc1cc(C)cc(C)c1 (stereo not drawn)	/	/	.	/	/
Cc1[nH]c2ccccc2c1C(=O)CSC(=S)N1CCCCC1	.	85	.	.	95
Cc1ccc(-c2cc(-c3nnc(SCC(=O)NCC(C)C)n3N)c3ccccc3n2)cc1	.	.	.	.	35.7
O=C(O)Cn1nnc2ccccc21	.	.	.	.	.
Cc1cc(C(=O)NCCCN2CCOCC2)n(-c2ccccc2)n1	.	.	?	39.8µM	.
Clc1ccc2nc(-c3ccc4c(c3)OCO4)cn2c1	.	76	.	.	35
Cc1nn(CC(=O)Nc2cc(F)ccc2F)c(=O)c2cccn12	/	/	.	/	/
CCCCOc1ccc(C(=O)Nc2cc(C)c(OCC(=O)N3CCOCC3)c(C)c2)cc1	.	.	.	.	22
COc1ccc(OCCSc2ncccn2)cc1	.	113	.	.	46
COc1ccc(NC(=O)CC(C)C)c([N+](=O)[O-])c1	.	.	.	.	.
CCc1nnc(NC(=O)c2ccc(OC)cc2OC)s1	.	66	.	.	38
SMILES	NS1 inh	Shiga toxin inh	AmpC detergent	AmpC inh no detg	Cycloheximide cs
Cc1nc(NCCc2ccc(O)cc2)c2nnn(Cc3ccccc3)c2n1	.	.	.	.	.
COc1ccc(-c2csc(N(C)C(=O)c3cccs3)n2)cc1	.	32.5	.	.	22.5
O=C(O)c1ccc(-c2ccc3cc(C45CC6CC(CC(C6)C4)C5)c(O)cc3c2)cc1	/	28	/	/	45
Cc1ccc(-c2noc(C3CCCCC3)n2)cc1	.	50	.	.	.
Nc1ccc2oc(C3CCCCC3)nc2c1	.	97	.	.	55
COc1cc(/C=N/NC(=O)c2ccncc2)ccc1OC(=O)c1cc(OC)c(OC)c(OC)c1	.	.	.	.	.
O=C(Nc1ccc2oc(-c3ccccc3F)nc2c1)c1cncc(Br)c1	.	42	.	.	25
Oc1[nH]c2ccccc2c1N=Nc1ccc(F)cc1	.	66	.	.	21
CCc1ccc2oc(C(=O)NCc3ccncc3)c(C)c2c1	.	50.3	.	.	21.9
CNC(=O)c1cc2cc(OC)ccc2oc1=N	.	.	.	.	.
COc1ccc(NC(=O)c2nc3ccccc3s2)cc1	.	25	?	.	91
COc1cccc(/C=N/Nc2ncc(C)c(=O)[nH]2)c1OC	.	.	.	.	.
CCOC(=O)C1CCN(C(=O)c2cc3c(=O)n4ccccc4nc3s2)CC1	.	.	.	.	23
C=Cc1ccc(Cn2c(=O)n(-c3cccc(Cl)c3)c(=O)c3c4c(sc32)CN(C(C)=O)CC4)cc1	/	/	.	/	/
Cc1cccc(NC(=O)[C@H](Cc2c[nH]c3ccccc23)NC(=O)[C@@H]2Cc3ccccc3CN2)c1	.	.	?	.	13.6
O=C(CCS(=O)(=O)c1ccccc1)NC1CCCCC1	.	90	.	.	59
CC(=C/c1ccccc1)/C=N/n1c(C)n[nH]c1=S	.	.	.	.	29.6
Cc1ccc(OC(=O)COc2ccccc2C)c(-n2nc3ccccc3n2)c1	.	69.4	?	.	42.7

Screening data deposited in PubChem by National Center for Advancing Translational Sciences (NCATS).
